Calls of active or inactive are those of the source. Unless noted, no rule for the calls is given here.
How the values were obtained:
[1] = hit retest on RPL19A-GFP reporter strain – cell-based, S. cerevisiae, flow cytometry, cherry picks, mother/daughter gates, confirmation (AID 2270;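 active = GFP response below 50% of the DMSO control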); conditions: 3 h, at 10 µM, stronger effect = lower value, 100 = same GFP as DMSO wells
[2] = yeast TOR pathway reporter LAP4-GFP change – cell-based, cherry picks, flow cytometry, mother/daughter gates, confirmation (AID 2271;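 active = GFP response above 150% of the DMSO control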;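 also: ratio of sample to DMSO plate mean so 100% equals DMSO level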); conditions: S. cerevisiae LAP4-GFP strain, 3 h, at 10 µM, stronger effect = higher value
[3] = TOR pathway CIT2 reporter hit retest – S. cerevisiae, GFP fusion, cherry picks, mother/daughter gates, confirmation (AID 2274;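 active = GFP response above 150% of the DMSO level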); conditions: S. cerevisiae CIT2-GFP strain, flow cytometry, 3 h, at 10 µM, stronger effect = higher value
[4] = system: Botulinum neurotoxin type F light chain protease (Clostridium botulinum); experiment: Clostridium botulinum type F light chain protease inhibitors, microsphere substrate cleavage, validation (AID 588459); conditions: multiplex microsphere protease substrate cleavage assay, flow cytometry; at 10 µM; stronger effect = higher value
[5] = molecular target: Botulinum neurotoxin type A (Clostridium botulinum) (UniProt P0DPI0); experiment: BoNT/A light chain protease inhibitors, biochemical, multiplex microsphere flow cytometry, validation set (AID 588460); conditions: at 10 µM, stronger effect = higher value
[6] = molecular target: Lethal factor (Bacillus anthracis) (UniProt P15917); experiment: Bacillus anthracis lethal factor inhibition, microsphere flow cytometry protease assay, validation at 10 µM (AID 588461); conditions: multiplex microsphere protease cleavage assay, stronger effect = higher value
[7] = measured here: daughter cell gate
[8] = measured here: mother cell gate
[9] = measured here: daughter cell gate response
[10] = measured here: mother cell gate response

Sequence of Lethal factor (Bacillus anthracis) (P15917 whole entry, looked up): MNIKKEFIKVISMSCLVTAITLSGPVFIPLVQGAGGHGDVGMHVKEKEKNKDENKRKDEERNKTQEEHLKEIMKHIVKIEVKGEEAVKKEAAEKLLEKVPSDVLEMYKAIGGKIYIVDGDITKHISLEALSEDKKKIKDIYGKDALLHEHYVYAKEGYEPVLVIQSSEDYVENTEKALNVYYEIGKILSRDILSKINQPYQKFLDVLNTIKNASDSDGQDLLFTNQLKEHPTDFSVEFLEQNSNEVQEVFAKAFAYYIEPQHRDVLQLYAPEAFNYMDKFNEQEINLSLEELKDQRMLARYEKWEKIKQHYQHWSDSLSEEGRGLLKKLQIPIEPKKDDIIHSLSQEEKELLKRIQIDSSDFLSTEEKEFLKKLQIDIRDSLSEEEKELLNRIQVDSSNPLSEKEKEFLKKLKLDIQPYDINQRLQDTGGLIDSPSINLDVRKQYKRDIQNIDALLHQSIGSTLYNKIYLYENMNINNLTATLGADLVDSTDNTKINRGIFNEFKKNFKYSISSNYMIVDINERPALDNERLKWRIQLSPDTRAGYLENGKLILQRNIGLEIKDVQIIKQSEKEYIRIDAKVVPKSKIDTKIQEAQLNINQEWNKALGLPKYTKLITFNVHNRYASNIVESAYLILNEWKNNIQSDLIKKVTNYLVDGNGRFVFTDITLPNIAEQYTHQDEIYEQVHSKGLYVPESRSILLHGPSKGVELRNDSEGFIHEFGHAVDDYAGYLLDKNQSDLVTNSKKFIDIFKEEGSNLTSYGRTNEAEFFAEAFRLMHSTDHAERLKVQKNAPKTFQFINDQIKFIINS
Sequence of Botulinum neurotoxin type A (Clostridium botulinum) (P0DPI0 whole entry, looked up): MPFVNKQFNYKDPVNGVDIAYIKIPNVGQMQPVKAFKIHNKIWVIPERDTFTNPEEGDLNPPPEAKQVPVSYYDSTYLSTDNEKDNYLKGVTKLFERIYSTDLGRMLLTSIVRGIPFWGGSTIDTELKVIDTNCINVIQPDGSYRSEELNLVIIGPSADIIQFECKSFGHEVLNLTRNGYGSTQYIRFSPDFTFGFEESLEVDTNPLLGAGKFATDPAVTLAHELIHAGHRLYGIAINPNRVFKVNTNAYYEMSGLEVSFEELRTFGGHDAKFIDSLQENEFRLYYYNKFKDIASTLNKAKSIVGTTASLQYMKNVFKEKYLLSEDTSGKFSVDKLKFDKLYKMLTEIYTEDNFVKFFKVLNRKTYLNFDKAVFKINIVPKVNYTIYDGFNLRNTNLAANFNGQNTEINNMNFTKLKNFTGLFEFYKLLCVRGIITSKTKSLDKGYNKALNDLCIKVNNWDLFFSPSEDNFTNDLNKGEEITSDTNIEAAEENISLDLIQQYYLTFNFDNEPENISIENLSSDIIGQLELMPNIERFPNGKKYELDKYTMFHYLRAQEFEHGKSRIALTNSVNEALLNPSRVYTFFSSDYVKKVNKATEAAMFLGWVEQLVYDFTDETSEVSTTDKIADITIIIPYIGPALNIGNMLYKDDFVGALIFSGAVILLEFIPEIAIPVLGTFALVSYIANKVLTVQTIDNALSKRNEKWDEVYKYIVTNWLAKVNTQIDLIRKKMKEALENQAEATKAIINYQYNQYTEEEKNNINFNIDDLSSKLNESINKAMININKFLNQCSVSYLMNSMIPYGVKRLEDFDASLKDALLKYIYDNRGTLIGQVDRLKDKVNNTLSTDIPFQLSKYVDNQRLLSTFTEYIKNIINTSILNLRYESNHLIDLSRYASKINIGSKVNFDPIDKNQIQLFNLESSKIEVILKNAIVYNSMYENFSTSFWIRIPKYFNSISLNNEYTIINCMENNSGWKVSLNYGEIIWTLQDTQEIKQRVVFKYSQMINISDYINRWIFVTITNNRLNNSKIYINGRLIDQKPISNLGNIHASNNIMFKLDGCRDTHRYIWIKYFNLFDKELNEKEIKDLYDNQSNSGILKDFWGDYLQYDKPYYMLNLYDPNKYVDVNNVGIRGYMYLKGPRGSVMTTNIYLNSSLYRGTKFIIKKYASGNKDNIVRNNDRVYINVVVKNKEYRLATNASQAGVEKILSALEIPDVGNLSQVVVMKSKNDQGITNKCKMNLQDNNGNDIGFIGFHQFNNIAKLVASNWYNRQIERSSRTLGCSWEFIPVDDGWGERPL

## O=C1NC(=O)N(CCc2ccc(F)cc2)C(=O)/C1=C/c1cccs1
[1]
  GFP response vs DMSO: 97% (inactive)
[1]; [7]
  GFP response vs DMSO: 95%
[1]; [8]
  GFP response vs DMSO: 94.1%
[2]
  GFP response relative to DMSO: 152% (active)
[2]; [9]
  GFP response relative to DMSO: 142%
[2]; [10]
  GFP response relative to DMSO: 155%
[3]
  GFP response, % of DMSO: 81% (inactive)
[3]; [7]
  GFP response, % of DMSO: 85.7%
[3]; [8]
  GFP response, % of DMSO: 72.8%

## O=C1NC(=O)N(CCc2ccc(F)cc2)C(=O)/C1=C/c1ccco1
[1]
  GFP response vs DMSO: 98% (inactive)
[1]; [7]
  GFP response vs DMSO: 99.4%
[1]; [8]
  GFP response vs DMSO: 97%
[2]
  GFP response relative to DMSO: 104% (inactive)
[2]; [9]
  GFP response relative to DMSO: 106%
[2]; [10]
  GFP response relative to DMSO: 104%
[3]
  GFP response, % of DMSO: 98.4% (inactive)
[3]; [7]
  GFP response, % of DMSO: 100%
[3]; [8]
  GFP response, % of DMSO: 93.7%

## O=C1NC(=O)N(c2ccccc2)C(=O)/C1=C/c1ccc(Sc2ccccc2)o1
[1]
  GFP response vs DMSO: 99.7% (inactive)
[1]; [7]
  GFP response vs DMSO: 98.5%
[1]; [8]
  GFP response vs DMSO: 95.2%
[2]
  GFP response relative to DMSO: 177% (active)
[2]; [9]
  GFP response relative to DMSO: 135%
[2]; [10]
  GFP response relative to DMSO: 170%
[3]
  GFP response, % of DMSO: 89.2% (inactive)
[3]; [7]
  GFP response, % of DMSO: 98.3%
[3]; [8]
  GFP response, % of DMSO: 79.3%

## CCCCN(CCCC)CCCOC(=O)c1ccc(N)cc1
[4]
  inhibition: -1.6% (inactive)
[5]
  inhibition: 0.8% (inactive)
[6]
  inhibition: 1.4% (inactive)

## CCN1CCn2c3c(c4cc(Cl)ccc42)CCCC31 (stereo not given)
[4]
  inhibition: 0.6% (inactive)
[5]
  inhibition: 1.4% (inactive)
[6]
  inhibition: -8.7% (inactive)

## O=[N+]([O-])c1cccc2cn[nH]c12
[4]
  inhibition: 6.9% (inactive)
[5]
  inhibition: 3% (inactive)
[6]
  inhibition: 6.3% (inactive)

## CC(=O)Nc1ccc(CN2CCN(C3CCCCC3)C(CCO)C2)cc1 (stereo not given)
[4]
  inhibition: -0.2% (inactive)
[5]
  inhibition: -1.1% (inactive)
[6]
  inhibition: -3.7% (inactive)

## O=C(O)CCCCCN1C(=O)C(=O)/C(=C(/O)c2ccccc2)C1c1ccccc1 (stereo not given)
[4]
  inhibition: 0.2% (inactive)
[5]
  inhibition: 0.9% (inactive)
[6]
  inhibition: -6.7% (inactive)

## CC[n+]1c(C)sc2cc(C)ccc21
[4]
  inhibition: 3.6% (inactive)
[5]
  inhibition: 1.9% (inactive)
[6]
  inhibition: -1.6% (inactive)

## CC12CCCCN1CCCc1c2[nH]c2ccccc12 (stereo not given)
[4]
  inhibition: -1.1% (inactive)
[5]
  inhibition: -0.2% (inactive)
[6]
  inhibition: -11.1% (inactive)

## COc1c2occc2c(OC)c2c(=O)cc(C(F)(F)C(F)(F)F)oc12
[4]
  inhibition: 2.3% (inactive)
[5]
  inhibition: 0.5% (inactive)
[6]
  inhibition: 0.4% (inactive)

## COC(=O)c1cc(C(=O)NCCC(C)C)cc([N+](=O)[O-])c1
[4]
  inhibition: -5.3% (inactive)
[5]
  inhibition: -2.3% (inactive)
[6]
  inhibition: 2.1% (inactive)

## COc1cc(SC)ccc1C(=O)NC(C)C
[4]
  inhibition: 2.9% (inactive)
[5]
  inhibition: 2.2% (inactive)
[6]
  inhibition: 0.8% (inactive)

## COc1ccc(C2NC(=O)c3ccccc3O2)c(OC)c1OC (stereo not given)
[4]
  inhibition: -2.1% (inactive)
[5]
  inhibition: -0.5% (inactive)
[6]
  inhibition: 2.9% (inactive)

## CC(C)=CCC/C(C)=C/CC/C(C)=C/CC/C(C)=C/CC1=C(C)C(=O)c2ccccc2C1=O
[4]
  inhibition: -4.8% (inactive)
[5]
  inhibition: -0.7% (inactive)
[6]
  inhibition: -3% (inactive)

## COc1cc2c(cc1OC)C(c1ccc(-c3cc(Cl)ccc3Cl)o1)=NCC2
[4]
  inhibition: 0.4% (inactive)
[5]
  inhibition: 0.7% (inactive)
[6]
  inhibition: -4.2% (inactive)

## CC(C)c1ccc(/C=C/C(=O)O)cc1
[4]
  inhibition: 1.6% (inactive)
[5]
  inhibition: -0.1% (inactive)
[6]
  inhibition: 11% (inactive)

## C/C(NC(=O)c1cccs1)=C1\C(=O)C[C@@H]2[C@H]1C2(C)C
[4]
  inhibition: 3% (inactive)
[5]
  inhibition: 0.5% (inactive)
[6]
  inhibition: 3.4% (inactive)

## CO[C@H]1C=CO[C@@]2(C)Oc3c(C)c(O)c4c(O)c(c(C=NN5CCN(C)CC5)c(O)c4c3C2=O)NC(=O)C(C)=CC=C[C@H](C)[C@H](O)[C@@H](C)[C@@H](O)[C@@H](C)[C@H](OC(C)=O)[C@@H]1C
[4]
  inhibition: -7.2% (inactive)
[5]
  inhibition: 0.5% (inactive)
[6]
  inhibition: -7.3% (inactive)
